Measurements: PubChem BioAssay (NCI)
The panel holds about 83,000 compounds, 20% with a hit somewhere; the sample as a whole holds those more often.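 Plates (96-well) were seeded with cells, treated with compound at one concentration, and incubated for 48 hours before percent growth was determined.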 A number with no mark means an inactive call. Calls of active or inactive are those of the source. Rule for the calls: active = growth percent below 10; inactive = the rest.

Key:
Test in all cases: NCI-60 one-dose screen, 48 h (100 = growth as untreated, 0 = no growth, -100 = all killed)
Details in all cases: 10 µM unless noted
SK-MEL-2 melanoma = test system: SK-MEL-2 melanoma
EKVX NSCLC = test system: EKVX NSCLC
SN12C renal = test system: SN12C renal
UO-31 renal = test system: UO-31 renal
TK-10 renal = test system: TK-10 renal
ACHN renal = test system: ACHN renal
CAKI-1 renal = test system: CAKI-1 renal
A498 renal = test system: A498 renal
CCRF-CEM leukemia = test system: CCRF-CEM leukemia
MOLT-4 leukemia = test system: MOLT-4 leukemia
SR leukemia = test system: SR leukemia
RPMI-8226 leukemia = test system: RPMI-8226 leukemia
OVCAR-8 ovarian = test system: OVCAR-8 ovarian
OVCAR-5 ovarian = test system: OVCAR-5 ovarian
SK-OV-3 ovarian = test system: SK-OV-3 ovarian
IGROV1 ovarian = test system: IGROV1 ovarian
OVCAR-3 ovarian = test system: OVCAR-3 ovarian
HS 578T breast = test system: HS 578T breast
NCI/ADR-RES ovarian = test system: NCI/ADR-RES ovarian
OVCAR-4 ovarian = test system: OVCAR-4 ovarian

Structure (SMILES) | growth (SK-MEL-2 melanoma) | growth (EKVX NSCLC) | growth (SN12C renal) | growth (UO-31 renal) | growth (TK-10 renal) | growth (ACHN renal) | growth (CAKI-1 renal) | growth (A498 renal) | growth (CCRF-CEM leukemia) | growth (MOLT-4 leukemia) | growth (SR leukemia) | growth (RPMI-8226 leukemia) | growth (OVCAR-8 ovarian) | growth (OVCAR-5 ovarian) | growth (SK-OV-3 ovarian) | growth (IGROV1 ovarian) | growth (OVCAR-3 ovarian) | growth (HS 578T breast) | growth (NCI/ADR-RES ovarian) | growth (OVCAR-4 ovarian)
CCN(CC)CCN1C(=O)c2c(c(C)c3c(oc4ccc(O)cc43)c2C)C1=O | 89% | 83.2% | -41.9% (active) | -92.4% (active) | -13.9% (active) | -80.4% (active) | -6.73% (active) | 91.7% | -14.7% (active) | 10.2% | 28.5% | -37.3% (active) | -5.2% (active) | 97.6% | 101% | 1.64% (active) | -68.2% (active) | 72.9% | 21.7% | 
CN1CCN(C(=S)SCCCCOc2cc(=O)oc3ccccc23)CC1 | 73.9% | 88.1% | 88.5% | 72.3% | 93.3% | 92.9% | 93.7% | 74.7% | 72.5% | 73.2% | 67.4% | 64.8% | 78.4% | 101% |  | 102% | 95.8% | 96.2% | 76.2% | 72.4%
O=C1Nc2ccccc2C1(c1c[nH]c2ccccc12)c1c[nH]c2ccccc12 | 87.7% | 23.3% | 1.17% (active) | 33.6% | -10.1% (active) | 1.55% (active) | 44% | 49.3% | 65% | 46.7% | 77.1% | 77.5% | -9.32% (active) | 65.4% |  | 8.3% (active) | -47.2% (active) | -17.9% (active) | 27.1% | -25.2% (active)
COc1cc(/C=N/Nc2ccc(Br)cc2)cc(OC)c1OC | 73% | 63.9% | 69.7% | 35% | 97.2% | 31.6% | 10.2% | 60% | 31.1% | 44.1% | 68.8% | 58.4% | 54.8% | 68.4% |  | 57.3% | 63.3% | 80% | 57.2% | 51%
O=S(=O)(NCCCNc1nccc(-c2c(-c3cccc(F)c3)nc3occn23)n1)c1ccc(F)cc1 | 55.5% | 54.3% | 51.2% | 31.4% | 56.7% | 46% | 37.1% | 45.7% | 31.9% | 8.3% (active) | 53.8% | 37.3% | 30.1% | 89.9% | 54.5% | 24.5% | 55.3% | 59% |  | 
Cc1ccc(C)c2c(C)c(C(=O)Nc3cccc(-n4cccn4)c3)oc12 | 66.3% [50 µM] | 53.8% [50 µM] | 70% [50 µM] | 40.7% [50 µM] | 82.1% [50 µM] | 64.9% [50 µM] | 44.6% [50 µM] | 55.6% [50 µM] | 42.4% [50 µM] | 42.2% [50 µM] | 56.7% [50 µM] | 43.8% [50 µM] | 42.4% [50 µM] | 93.6% [50 µM] | 111% [50 µM] | 76.3% [50 µM] | 82% [50 µM] | 81.1% [50 µM] | 54.3% [50 µM] | 
CCCCNC(=O)Oc1ccc(/C(=C(/C)Cc2ccc(OC)cc2)c2ccc(OCCN3CCCCC3)cc2)cc1 | 113% | 76.3% | 73.9% | 51% | 84.4% | 91.3% | 83.6% | 96.3% | 42.8% | 33.6% | -40.5% (active) | 32.3% | 84.7% | 84.5% |  | 84.5% | 77.1% | 72.9% | 81.9% | 69.3%
CN(C)CCN1C(=O)c2cccc3c(/C=C/CN4C(=O)c5cccc6cccc(c56)C4=O)ccc(c23)C1=O | 104% | 109% | 79.9% | 72% | 121% | 72.7% | 91% | 81.4% | -44.1% (active) | 34.3% | -16.4% (active) | -31.4% (active) | -43.5% (active) | -69% (active) | 109% | 89.4% | 114% | 82.6% | 24% | 
CC(C)(C)n1cc(-c2ccnc(NCCNS(=O)(=O)c3ccc(O)cc3)c2)c(-c2cccc(O)c2)n1 | 108% | 104% | 98.3% | 91.2% | 116% | 98.2% | 103% | 88.8% | 92.7% | 95.1% | 88% | 80% | 96% | 97.1% |  | 112% | 114% | 97.6% | 107% | 94.1%
COc1ccc(Cn2cc3c(c2-c2ccccc2)CCc2cnoc2-3)cc1 | 64.6% | 44.1% | 37.3% | 36.5% | 91.9% | 46.6% | 34% | 33.3% | 8.41% (active) | 25.5% | 29.9% | -25.3% (active) | 19.9% | 26% |  | 21.7% | -11.5% (active) | 9.15% (active) | 4.47% (active) | 54.7%
CC(=O)OC[C@]12CC[C@@H]([C@@H](C)c3nnc(-c4ccncc4)o3)[C@@H]1[C@H]1CC[C@@H]3[C@@]4(C)CC[C@H](OC(C)=O)C(C)(C)[C@@H]4CC[C@@]3(C)[C@]1(C)CC2 | 82.3% | 69.3% | 87.1% | 69% | 94.7% | 80.8% | 64.4% | 97.4% | 68.4% | 57.2% | 53.2% | 47.4% | 90.4% | 109% |  | 100% | 80.9% | 92.1% | 90.6% | 72.3%
COc1ccc(CCN(CC(=O)N(CC(N)=O)C2CCC[C@@H]2OCc2ccccc2)C(=O)CN(C(=O)CN(CCc2ccc(Cl)cc2)C(=O)CN(C(=O)CN(C)Cc2ccccc2F)[C@H](C)C2CCCCC2)[C@H](C)C2CCCCC2)cc1OC (some centres not stated) | 1.88% (active) | 30.8% | 35.3% | 37.3% | 15.6% | 28.8% | 94.7% | 32% | 7.58% (active) | -37% (active) | -37.1% (active) | -0.194% (active) | 32.2% | 49.2% |  | 43.4% | 32.5% | 64.3% | 79.2% | 48.9%
COc1ccc(/C=C/C(=O)c2ccc(NC(=O)CSc3nc4c([nH]3)c(=O)n(C)c(=O)n4C)cc2)cc1OC | 110% | 88.5% | 85.3% | 90.8% | 97.9% | 94.4% | 84.7% | 71.7% | 66% | 72.4% | 36.6% | 85.9% | 89.7% | 83.9% |  | 71.3% | 70% | 81.3% | 96.1% | 72.6%
CN(CCC(=O)c1ccccc1)CCC(=O)c1ccccc1 | 91% | 103% | 82.5% | 77.1% | 88.8% | 107% | 90.7% | 78.9% | 80.6% | 94.5% | 49.9% | 50.8% | 93.2% | 95.5% |  | 95.3% |  | 100% | 86.5% | 103%
COc1ccc(C(=O)/C=C/c2ccc(N3CCCCC3)cc2)cc1OC | 103% | 92.8% | 90.5% | 73.4% | 110% | 100% | 90.4% | 87.2% | 81.5% | 88.7% | 73.3% | 72.9% | 92.8% | 99.8% |  | 95.4% | 104% | 103% | 92.8% | 65.3%
N#C/C(=C\c1cn(Cc2ccccc2)c2ccccc12)C(=O)Nc1ncc(Cc2ccccc2Cl)s1 | 35.9% | 28.7% | 18.1% | -34.3% (active) | 6.29% (active) | -58.4% (active) | -11.4% (active) | -13.3% (active) | 37% | 61% | 8.65% (active) | 67.6% | 6.09% (active) | -2.57% (active) |  | 9.54% (active) | -19.1% (active) | 21.7% | 15% | -74.6% (active)
